# Screening results as filed in PubChem BioAssay.
# HSP90 inh: HSP90 refolding inhibition in rabbit reticulocyte lysate; inhibition, % at 5.6 µM; luciferase refolding luminescence, 3 h; AID 1789; 0.91% of 290,000 active;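 active = inhibition above the screen-wide mean plus 3 SD, computed separately per campaign, cut at about 16% in these data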;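 also: inhibitors lower the luminescence because luciferase stays unfolded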
# TROY signal inh: TROY signaling inhibition. 0.98% of 360,000 active. inhibition, % at 10 µM. Q293 LMP1-TROYcd NF-kB luciferase reporter, 4 h;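 active = compounds whose plate-normalised and pattern-corrected inhibition of the luciferase reporter signal at the single screening dose is 50% or more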
# aDG glyco act: increases alpha dystroglycan glycosylation; Pro5-aDG cells, alpha-DG glycosylation AlphaScreen (IIH6); 0% Pro5, 100% B10-LARGE cell signal; activation, % at 10 µM; 0.22% of 360,000 active; AID 624168;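 active = activation of at least 8% versus controls, or a plate z-score of at least 8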;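 also: Pro5 are CHO cells carrying HIG-tagged alpha-DG that lacks glycosylation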
# EBV LMP1 NFkB: inhibitors of Epstein-Barr LMP1-induced NF-kappaB reporter | AID 504558 | inhibition, % at 12.5 µM | LMP1-induced NF-kappaB luciferase reporter cells, luminescence | 0.69% of 350,000 active; in the data active = inhibition above about 41%
# TWEAK Fn14 block: TWEAK-Fn14 signaling inhibition; TWEAK-stimulated Fn14 reporter cells, luciferase luminescence, 8 h; inhibition, % at 10 µM; AID 1159606; 2% of 360,000 active; in the data active = inhibition above about 50%
# LGR2 inh: Drosophila LGR2 receptor signaling inhibition; 0.35% of 380,000 active; HEK293 LGR2, CRE-luciferase, bursicon-stimulated, 4 h; inhibition, % at 9.99 µM;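 active = drop in luminescence signal, shown as inhibition above about 50% in the replicate tests, limit read from the data, passing the limit was not always enough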;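 also: agonist challenge used bursicon conditioned medium at about half maximal strength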
# Numbers stand for hits; 0 = inactive; ? = inconclusive; - = not tested or not shown. Most compounds without a hit are left out; they make up all but 2.6% or so of the library.
SMILES,HSP90 inh,TROY signal inh,aDG glyco act,EBV LMP1 NFkB,TWEAK Fn14 block,LGR2 inh
COc1ccc(/C=N\NC(=O)c2ccccc2OC)cc1COc1ccccc1C,0,0,0,0,0,0
C/C=C/c1cnc2c(c1)C(=O)N([C@H](C)CO)C[C@@H](C)[C@@H](CN(C)C(=O)Nc1ccccc1F)O2,-,-,-,-,-,0
N#Cc1c(-c2ccc(Br)cc2)cc(-c2cccnc2)nc1N,0,0,0,0,0,0
Cc1ccc(NC(=O)CN2C(=O)C3CCCCN3C(=O)c3ccccc32)cc1 (stereo not drawn),0,-,0,0,53,0
CCOC(=O)c1cc(-c2ccccc2)n(CC(=O)Nc2ccc(OC)c(OC)c2)c1C,0,0,0,0,0,-
Oc1c(N=NC(=S)Nc2ccccc2F)c2ccccc2n1Cc1ccccc1Cl,0,0,0,?,0,0
CCOc1ccc(NC(=S)Nc2ccc(C)c([N+](=O)[O-])c2)cc1,17,0,0,0,0,-
CCOC(=O)c1ccc2nc(Nc3nc4ccc(F)cc4s3)sc2c1,0,87,0,0,99,0
CCOC(=O)CSc1nc2ccc(N)cc2s1,0,0,0,0,0,0
N#Cc1ccccc1Sc1ccccc1C(=O)OCC(=O)NC12CC3CC(CC(C3)C1)C2,0,0,0,0,62.8,0
CCOc1cc2[nH]c(=O)n(CCCN3CCN(c4ccc(OC)cc4)CC3)c(=O)c2cc1OCC,0,0,0,0,87,0
CC(C)C[C@H]1COCn2nncc2CC[C@H](Cc2ccccc2)C(=O)N1,-,-,-,-,-,0
O=C1N/C(=C/c2cccn2-c2ccc(F)cc2)C(=O)N1Cc1ccccc1F,0,0,0,0,75,0
O=C1CC(C(=O)N2CCCc3ccccc32)CN1c1ccc(F)cc1 (stereo not drawn),0,0,0,0,61,0
CCOc1ccccc1NC1=C(Cl)C(=O)N(c2ccc(OC)cc2)C1=O,0,0,0,0,0,0
C[C@H]1CN([C@@H](C)CO)C(=O)c2cc(C#CC3CCCC3)cnc2O[C@@H]1CN(C)S(=O)(=O)c1cccc(F)c1,-,-,-,-,-,0
CCn1c2ccccc2c2cc(/C=N/n3cn[nH]c3=S)ccc21,0,0,0,80,0,-
CO[C@@H]1CN(C)C(=O)c2ccc(NC(=O)NC(C)C)cc2OC[C@@H](C)N(Cc2ccccc2)C[C@@H]1C,-,-,-,-,-,0
O=C(NCc1ccc(F)cc1)[C@@H]1[C@@H](CO)[C@@H]2Cn3c(cccc3=O)[C@H]1N2Cc1cccnc1,-,-,-,-,-,0
CC(C)C#Cc1cnc2c(c1)C(=O)N([C@H](C)CO)C[C@@H](C)[C@@H](CN(C)Cc1cncnc1)O2,-,-,-,-,-,0
O=C(Nc1ccccc1)c1cccc(NC(=O)c2ccco2)c1,-,0,0,0,101,0
O=S1(=O)CCN(c2ccccc2CC(c2c[nH]c3ccccc23)c2c[nH]c3ccccc23)CC1,-,0,0,0,63.0,0
C[C@@H]1CCCCO[C@@H](CN(C)S(=O)(=O)c2cccs2)[C@H](C)CN([C@H](C)CO)C(=O)c2cc(NS(=O)(=O)c3ccc(F)cc3)ccc2O1,-,-,-,-,-,0
Cc1ccc(S(=O)(=O)N2CCCCC2)cc1NC(=O)c1ccc2c(=O)n3c(nc2c1)CCCCC3,0,-,-,-,-,66.9
CCn1c(C)c(C)c2cc(C(=O)Nc3cccc(Cl)c3)ccc21,0,0,0,53,0,-
SMILES,HSP90 inh,TROY signal inh,aDG glyco act,EBV LMP1 NFkB,TWEAK Fn14 block,LGR2 inh
COc1ccc(-c2cc(-c3ccccc3)c(C#N)c(S(C)(=O)=O)n2)cc1,0,0,0,0,0,-
CCCOc1ccc(C(=O)OCC(=O)NCCc2ccc(OCC)c(OCC)c2)cc1OC,0,0,0,0,0,0
O=C(NC12CC3CC(CC(C3)C1)C2)c1ccc(-c2cccc(Cl)c2)o1,17,73,0,0,68,0
CCC(=O)N[C@@H]1CC[C@@H](CC(=O)OC)O[C@H]1CO,-,-,-,-,-,0
Cc1cc(N2CCN(C)CC2)ccc1NC(=O)c1c2c(nc3ccccc13)CCN(Cc1ccccc1)C2,0,0,0,77,0,-
Cc1nc2ccccc2c2oc(C(=O)NCC3COc4ccccc4O3)cc12 (stereo not drawn),0,73.2,0,0,92.6,0
CCNC(=O)C[C@@H]1CC[C@H]2[C@@H](COC[C@H](O)CN2C(=O)c2cc(Cl)cc(Cl)c2)O1,-,-,-,-,-,0
CCOC(=O)COc1ccccc1/C=C\[N+](=O)[O-],0,87,0,0,104,-
